# Data from PubChem BioAssay (NCATS).
# Where “and” joins values, the source holds several entries; their conditions need not be identical. Equal entries are not always repeated. Inconclusive results are not listed. Entries that show only a call come without a potency. Calls of active or inactive are those of the source. Calls come from the whole dose curve.
# Tests used:
# [1] = Cytotoxicity counterscreen for inhibitors of SARS-CoV-2 cell entry (AID 1645845); details: cell viability (SARS-CoV-2 entry assay cells); series mostly up to 57.1 µM; note: nearly all actives have a fitted effect of over 50% in size
# Summary of the method: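 Counterscreen run in the same HEK293-ACE2 line as the pseudotyped-particle entry assay, without particles. Viability after 48 h at 37 C was read as ATP luminescence, scaled between cell-containing and cell-free wells.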
# [2] = Primary qHTS to identify inhibitors of SARS-CoV-2 cell entry (AID 1645846); details: SARS-CoV-2 pseudovirus cell entry assay, luminescence; activity change, negative = inhibition: at 57.1 µM (top of the series) unless noted; series mostly up to 57.1 µM; note: nearly all actives have a fitted effect of over 45% in size; note: potency is the fitted concentration of half-maximal effect
# Summary of the method: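 HEK293 cells stably expressing human ACE2, pre-treated 1 h with compound, then infected with MLV particles pseudotyped with Wuhan-Hu-1 spike (C-terminal 19-aa truncation). Luciferase luminescence after 48 h at 37 °C, normalised to spike PP and bald PP.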
structure (smiles),measurement,setting,value
CCCCOC(=O)c1ccc(O)cc1,Potency,[1],inactive
same,Potency,[2],inactive
CN1CCN(C(c2ccccc2)c2ccc(Cl)cc2)CC1 (centres undefined),Potency,[1],inactive
same,Potency,[2],10 µM (active)
O=C(O)c1cc(=O)c2c(OCC(O)COc3cccc4oc(C(=O)O)cc(=O)c34)cccc2o1,Potency,[1],inactive
same,Potency,[2],inactive
CC(C)Cc1ccc(CC(=O)O)cc1,Potency,[1],inactive
same,Potency,[2],inactive
CC(=O)O[C@]1(C(C)=O)CC[C@H]2[C@@H]3C[C@H](C)C4=CC(=O)CC[C@]4(C)[C@H]3CC[C@@]21C,Potency,[1],inactive
same,"activity change, negative = inhibition",[2],-11.3%
COc1cc(C(=O)NS(=O)(=O)c2ccccc2C)ccc1Cc1cn(C)c2ccc(NC(=O)OC3CCCC3)cc12,Potency,[1],inactive
same,Potency,[2],inactive
NC(=O)NC(=O)Cc1ccccc1,Potency,[1],inactive
same,Potency,[2],inactive
CC[N+](CC)(CCNC(=O)C(=O)NCC[N+](CC)(CC)Cc1ccccc1Cl)Cc1ccccc1Cl,Potency,[1],inactive
same,Potency,[2],inactive
CCCCN(CCCC)CCCOC(=O)c1ccc(N)cc1,Potency,[1],inactive
same,"activity change, negative = inhibition",[2],-17.6%
CNNCc1ccc(C(=O)NC(C)C)cc1,Potency,[1],inactive
CC[N+](C)(CC)CCOC(=O)C1c2ccccc2Oc2ccccc21,Potency,[1],inactive
same,Potency,[2],inactive
NS(=O)(=O)c1cc(C(=O)O)cc(N2CCCC2)c1Oc1ccccc1,Potency,[1],inactive
same,Potency,[2],inactive
NC(N)=NC(=O)Cc1c(Cl)cccc1Cl,Potency,[1],inactive
same,Potency,[2],inactive
Cc1ccc(C(=O)C(C)CN2CCCCC2)cc1 (centres undefined),Potency,[1],inactive
CSCC[C@H](NC(=O)[C@H](Cc1ccc(OS(=O)(=O)O)cc1)NC(=O)[C@@H](N)CC(=O)O)C(=O)NCC(=O)N[C@@H](Cc1c[nH]c2ccccc12)C(=O)N[C@@H](CCSC)C(=O)N[C@@H](CC(=O)O)C(=O)N[C@@H](Cc1ccccc1)C(N)=O,Potency,[1],inactive
CCOC(=O)[C@H](CCc1ccccc1)N[C@@H](C)C(=O)N1CCC[C@H]1C(=O)O,Potency,[1],inactive
same,"activity change, negative = inhibition",[2],-3.71% and -6.05%
COc1ccccc1OCC(O)CO (centres undefined),Potency,[1],inactive
same,"activity change, negative = inhibition",[2],-15.9%
O=c1[nH]c(=O)n([C@H]2C[C@H](O)[C@@H](CO)O2)cc1Br,Potency,[1],inactive
CC(CC(C#N)(c1ccccc1)C(C)C)N(C)C (centres undefined),Potency,[1],inactive
same,Potency,[2],inactive
Cc1noc(NS(=O)(=O)c2ccc(N)cc2)c1C,Potency,[1],inactive
same,"activity change, negative = inhibition",[2],-11.7%
N#CSCC(=O)O,Potency,[1],inactive
same,Potency,[2],inactive
C=CC(N)CCC(=O)O (centres undefined),Potency,[1],inactive
same,Potency,[2],inactive
NC(=O)NC1NC(=O)NC1=O (centres undefined),Potency,[1],inactive
same,Potency,[2],inactive
CC(=O)NC[C@H]1CN(c2ccc(N3CCOCC3)c(F)c2)C(=O)O1,Potency,[1],inactive
same,"activity change, negative = inhibition",[2],-4.07%
CC(CSC(=O)c1ccccc1)C(=O)N1C[C@@H](Sc2ccccc2)C[C@H]1C(=O)O (some centres undefined),Potency,[1],inactive
NS(=O)(=O)c1cc(Cl)c(Cl)c(S(N)(=O)=O)c1,Potency,[1],inactive
same,"activity change, negative = inhibition",[2],-0.105%
CC(=O)Nc1c(I)c(NC(C)=O)c(I)c(C(=O)O)c1I,Potency,[1],inactive
same,"activity change, negative = inhibition",[2],-1.67%
Nc1nc2[nH]cc(CCc3ccc(C(=O)N[C@@H](CCC(=O)O)C(=O)O)cc3)c2c(=O)[nH]1,Potency,[1],inactive
CC(=O)OCC(=O)[C@@]1(O)[C@H](OC(C)=O)C[C@H]2[C@@H]3CCC4=CC(=O)C=C[C@]4(C)[C@@]3(F)[C@@H](O)C[C@@]21C,Potency,[1],inactive
same,Potency,[2],inactive
COc1ccc2cc([C@H](C)C(=O)O)ccc2c1,Potency,[1],inactive
same,Potency,[2],inactive
CCCCOCCOC(=O)c1cccnc1,Potency,[1],inactive
same,Potency,[2],inactive
CC(O)(P(=O)(O)O)P(=O)(O)O,Potency,[1],inactive
same,Potency,[2],inactive
CCOc1ccc(NS(=O)(=O)c2ccc(N)cc2)nn1,Potency,[1],inactive
same,"activity change, negative = inhibition",[2],-12.4%
CC(C)(S)[C@@H](N)C(=O)O,outcome,[1],inactive [at 5.25 µM]
same,"activity change, negative = inhibition",[2],2.83% [at 5.25 µM]
OCc1ccc(Cl)cc1Cl,Potency,[1],inactive
same,Potency,[2],inactive
CCN1CC(CCN2CCOCC2)C(c2ccccc2)(c2ccccc2)C1=O (centres undefined),Potency,[1],inactive
same,"activity change, negative = inhibition",[2],-22.6%
CC(CCc1ccc(O)cc1)NCCc1ccc(O)c(O)c1 (centres undefined),Potency,[1],inactive
same,"activity change, negative = inhibition",[2],-37.3%
CC(=O)Nc1ccccc1,Potency,[1],inactive
same,"activity change, negative = inhibition",[2],4.61%
Cc1cc(OI)c(C(C)C)cc1-c1cc(C(C)C)c(OI)cc1C,Potency,[1],inactive
same,Potency,[2],inactive
CCCCCCCC/C=C/C(=O)O,Potency,[1],inactive
same,Potency,[2],inactive
CC(C)=CCC1C(=O)N(c2ccccc2)N(c2ccccc2)C1=O,Potency,[1],inactive
same,"activity change, negative = inhibition",[2],-3.84%
CC(C)[C@H](N)C(=O)OCCOCn1cnc2c(=O)[nH]c(N)nc21,Potency,[1],inactive
same,"activity change, negative = inhibition",[2],-28.1%
Cc1ccc(C(=O)C(=O)O)cc1C,Potency,[1],inactive
same,"activity change, negative = inhibition",[2],-19.4%
CCCc1ccc(OCC(=O)N2CCN(C(=O)COc3ccc(CCC)cc3OC)CC2)c(OC)c1,Potency,[1],inactive
same,"activity change, negative = inhibition",[2],-6.24%
COc1ccc(C2C(=O)c3ccccc3C2=O)cc1,Potency,[1],inactive
same,Potency,[2],inactive
